Data: PubChem BioAssay (NCATS)
Results filed as inconclusive are left out. The source made the active and inactive calls. Calls come from the whole dose curve; as a rule, active = well fitted curve in the direction sought with a large enough effect; inconclusive = small, poorly fitted or top-dose-only effect, or another doubt; inactive = no such curve, though single readings can be large; an effect the other way counts as inactive or inconclusive.

Columns and labels:
[1] = system: KB-3-1; experiment: Cytotoxic Profiling of Annotated Libraries Using Quantitative High-Throughput Screening (AID 1296008); conditions: Five cell lines viability, CellTiter-Glo ATP luminescence, 48-72 h; max response: stronger effect = lower value; note: nearly all actives have a fitted effect of over 60% in size; for max response: % is set by controls: 0 for no effect and ±100 for the full control effect
Method in brief: (§1)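 Compounds were pin-transferred onto cells and incubated 48 or 72 hr at 37 degree Celsius, 95% humidity. CellTiter-Glo was added, plates sat 10 min at room temperature, then ATP-coupled luminescence was imaged as the viability read-out.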

[2] = system: NIH3T3; experiment: as above; conditions: Five cell lines viability, CellTiter-Glo ATP luminescence, 48-72 h; max response: stronger effect = lower value
Method in brief: as §1

[3] = system: HACAT; experiment: qHTS assay to identify novel small-molecules to repurpose for Merkel cell carcinoma treatment (AID 1296009); conditions: MCC and control cell lines, CellTiter-Glo viability, 72 h; at 44.8 µM (top of the series) unless noted; note: nearly all actives have a fitted effect of over 60% in size
Method in brief: (§2)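 Viability readout: ATP luminescence (CellTiter-Glo) after 72 hr drug exposure at 37 degree celsius. Dose-response format was 8 points for NPC and 11 points for MIPE; data normalized to in-plate controls.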

[4] = system: HEK293T; experiment: as above; conditions: MCC and control cell lines, CellTiter-Glo viability, 72 h; series mostly up to 44.8 µM
Method in brief: as §2

[5] = system: NIH3T3; experiment: as above; conditions: MCC and control cell lines, CellTiter-Glo viability, 72 h; at 44.8 µM (top of the series) unless noted
Method in brief: as §2

[6] = system: C33A; experiment: Primary qHTS to identify gynecologic anti-cancer compounds using libraries of approved drugs and bioactive compounds (AID 1345084); conditions: Gynecologic cancer cell panel viability, ATPlite luminescence, 48 h; series mostly up to 57.5 µM; note: % is set by controls: 0 for no effect and ±100 for the full control effect; nearly all actives have a fitted effect of over 55% in size
Method in brief: (§3)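 In this quantitative HTS, cell killing is estimated from loss of ATP-dependent luciferase light. Cells see five compound concentrations over a 48 h exposure.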

[7] = system: CAOV3; experiment: as above; conditions: Gynecologic cancer cell panel viability, ATPlite luminescence, 48 h; series mostly up to 57.5 µM
Method in brief: as §3

[8] = system: CASKI; experiment: as above; conditions: Gynecologic cancer cell panel viability, ATPlite luminescence, 48 h; series mostly up to 57.5 µM
Method in brief: as §3

[9] = system: Es-2; experiment: as above; conditions: Gynecologic cancer cell panel viability, ATPlite luminescence, 48 h; series mostly up to 57.5 µM
Method in brief: as §3

[10] = system: HeLa; experiment: as above; conditions: Gynecologic cancer cell panel viability, ATPlite luminescence, 48 h; series mostly up to 57.5 µM
Method in brief: as §3

[11] = system: Hek293T; experiment: as above; conditions: Gynecologic cancer cell panel viability, ATPlite luminescence, 48 h, control line for the selectivity index; series mostly up to 57.5 µM
Method in brief: as §3

[12] = system: JEG-3; experiment: as above; conditions: Gynecologic cancer cell panel viability, ATPlite luminescence, 48 h; series mostly up to 57.5 µM
Method in brief: as §3

[13] = system: OV90; experiment: as above; conditions: Gynecologic cancer cell panel viability, ATPlite luminescence, 48 h; series mostly up to 57.5 µM
Method in brief: as §3

[14] = system: PA-1; experiment: as above; conditions: Gynecologic cancer cell panel viability, ATPlite luminescence, 48 h; series mostly up to 57.5 µM
Method in brief: as §3

CC(C)NC[C@H](O)COc1ccc(CCOCC2CC2)cc1
inactive: outcome [1] | outcome [2] | outcome [3] | Potency [4] | outcome [5] | Potency [6] | Potency [7] | Potency [8] | Potency [9] | Potency [10] | Potency [11] | Potency [12] | Potency [13] | Potency [14]

CC1=CC(=O)CC(C)(C)C1CCC(C)OC1OC(COC(=O)c2cc(O)c(O)c(O)c2)C(O)C(O)C1O (stereo unspecified)
inactive: outcome [1] | outcome [2] | outcome [3] inactive [at 17.4 µM] | Potency [4] | outcome [5] inactive [at 17.4 µM] | Potency [6] | Potency [7] | Potency [8] | Potency [9] | Potency [10] | Potency [11] | Potency [12] | Potency [13] | Potency [14]

COc1cccc(-c2ccc([C@@H](Oc3cc(-c4ccc(C[C@H](N)C(=O)O)cc4)nc(N)n3)C(F)(F)F)cc2)c1
inactive: outcome [1] | outcome [2] | outcome [3] | Potency [4] | outcome [5] | Potency [6] | Potency [7] | Potency [8] | Potency [9] | Potency [10] | Potency [11] | Potency [12] | Potency [13] | Potency [14]

C#Cc1cnc2[nH]c(=O)n(C(CC)CC)c2n1
inactive: max response [1] 8.63% | outcome [2] | outcome [3] | Potency [4] | outcome [5] | Potency [6] | Potency [7] | Potency [8] | Potency [9] | Potency [10] | Potency [11] | Potency [12] | Potency [13] | Potency [14]

COc1cc(C(C)=O)ccc1O[C@@H]1O[C@H](CO[C@@H]2O[C@@H](C)[C@H](O)[C@@H](O)[C@H]2O)[C@@H](O)[C@H](O)[C@H]1O
inactive: outcome [1] | outcome [2] | outcome [3] inactive [at 17.4 µM] | Potency [4] | outcome [5] inactive [at 17.4 µM] | Potency [6] | Potency [7] | Potency [8] | Potency [9] | Potency [10] | Potency [11] | Potency [12] | Potency [13]

O=C(/C=C/c1ccc(O)cc1)OC[C@H]1O[C@@H](OC(=O)/C=C/c2ccccc2)[C@H](O)[C@@H](O)[C@@H]1O
inactive: max response [1] -1.64% | outcome [2] | outcome [3] inactive [at 17.4 µM] | Potency [4] | outcome [5] inactive [at 17.4 µM] | Potency [6] | Potency [7] | Potency [8] | Potency [9] | Potency [10] | Potency [11] | Potency [12] | Potency [13] | Potency [14]

CC1(C)CC(=O)N(CCCCN2CCN(c3ncccn3)CC2)C(=O)C1
inactive: max response [1] 4.21% | outcome [2] | outcome [3] | Potency [4] | outcome [5] | Potency [6] | Potency [7] | Potency [8] | Potency [9] | Potency [10] | Potency [11] | Potency [12] | Potency [13]

CNC(=O)Nc1ccc(OC)c(NC(=O)NC(=O)c2cc(F)c(F)cc2Cl)c1
inactive: max response [1] 0.332% | outcome [2] | outcome [3] | Potency [4] | outcome [5] | Potency [6] | Potency [7] | Potency [8] | Potency [9] | Potency [10] | Potency [11] | Potency [12] | Potency [13] | Potency [14]

C/C=C1\[C@H](O[C@@H]2O[C@H](CO)[C@@H](O)[C@H](O)[C@H]2O)OC=C(C(=O)OC)[C@H]1CC(=O)OC
inactive: max response [1] 5.8% | outcome [2] | outcome [3] inactive [at 17.4 µM] | Potency [4] | outcome [5] inactive [at 17.4 µM] | Potency [6] | Potency [7] | Potency [8] | Potency [9] | Potency [10] | Potency [11] | Potency [12] | Potency [13] | Potency [14]

C=C1C(OC(C)=O)C(=O)C2C(C)(C)C(OC(C)=O)CCC2(C)C1CC(OC(C)=O)/C(C)=C/COC(C)=O (stereo unspecified)
inactive: max response [1] -4.48% | outcome [2] | outcome [3] inactive [at 17.4 µM] | Potency [4] | outcome [5] inactive [at 17.4 µM] | Potency [6] | Potency [7] | Potency [8] | Potency [9] | Potency [10] | Potency [11] | Potency [12] | Potency [13] | Potency [14]

CC(C)C1=CC2=CCC3[C@](C)(CCC[C@@]3(C)C(=O)O)C2CC1O (stereo partly specified)
inactive: outcome [1] | outcome [2] | outcome [3] | Potency [4] | outcome [5] | Potency [6] | Potency [7] | Potency [8] | Potency [9] | Potency [10] | Potency [11] | Potency [12] | Potency [13] | Potency [14]

CC1OC(O[C@H]2[C@@H](O)C[C@@]3(C)C([C@H](O)C[C@]4(C)C3CC=C3C5CC(C)(C)CC[C@]5(C(=O)OC5OC(CO)C(O)C(O)C5OC5OCC(OC6OCC(OC7OCC(O)C(O)C7O)C(O)C6O)C(OC6OCC(O)(CO)C6O)C5O)CC[C@]34C)[C@]2(C)CO)C(O)C(O)C1O (stereo partly specified)
inactive: max response [1] 0.161% | outcome [2] | outcome [3] inactive [at 9.27 µM] | outcome [4] inactive [at 9.27 µM] | outcome [5] inactive [at 9.27 µM] | activity change, negative = cytotoxicity [6] 4.56% [at 6.55 µM] | activity change, negative = cytotoxicity [7] -2.76% [at 6.55 µM] | activity change, negative = cytotoxicity [8] 1.71% [at 6.55 µM] | activity change, negative = cytotoxicity [9] -1.65% [at 6.55 µM] | activity change, negative = cytotoxicity [10] 2.57% [at 6.55 µM] | activity change, negative = cytotoxicity [11] -2% [at 6.55 µM] | activity change, negative = cytotoxicity [12] -1.46% [at 6.55 µM] | activity change, negative = cytotoxicity [13] 3.36% [at 6.55 µM] | activity change, negative = cytotoxicity [14] 2.16% [at 6.55 µM]
